# Source: the supplement of paper PMC12282887
# ± gives the standard deviation of the averaged measurements.
# Experiments:
# Test in all cases: promoter activity interaction Z-score (Lux/OD deviation from empty-vector control); higher = stronger promoter induction by the compound
# [1] = system: E. coli BW25113 acrABp lux reporter
# How it was run: (§1)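 At 37°C, E. coli BW25113 reporter cultures in 40 µl LB Lennox in 384-well plates were read for OD600 and luminescence every 30 min for 12 h. Windows were 0–8 h for wild type and 1–9 h for deletion strains, and wells under 10% of the median growth value were removed. The score is the Z-transformed residual of growth-normalised luminescence against a control fit.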
# [2] = system: E. coli BW25113 marRABp lux reporter
# How it was run: as §1
# [3] = system: E. coli BW25113 micFp lux reporter
# How it was run: as §1
# [4] = system: E. coli BW25113 ompFp lux reporter
# How it was run: as §1
# [5] = system: E. coli BW25113 robp lux reporter
# How it was run: as §1
# [6] = system: E. coli BW25113 soxSp lux reporter
# How it was run: as §1
# [7] = system: E. coli BW25113 tolCp lux reporter
# How it was run: as §1
# [8] = 35.6 µg/ml, genetic background: wild type
# [9] = 35.6 µg/ml, genetic background: ΔmarA
# [10] = 35.6 µg/ml, genetic background: Δrob
# [11] = 35.6 µg/ml, genetic background: ΔsoxS
# [12] = 71.1 µg/ml, genetic background: wild type
# [13] = 71.1 µg/ml, genetic background: ΔmarA
# [14] = 71.1 µg/ml, genetic background: Δrob
# [15] = 71.1 µg/ml, genetic background: ΔsoxS
# [16] = 142.3 µg/ml, genetic background: wild type
# [17] = 142.3 µg/ml, genetic background: ΔmarA
# [18] = 142.3 µg/ml, genetic background: Δrob
# [19] = 142.3 µg/ml, genetic background: ΔsoxS
# [20] = 284.5 µg/ml, genetic background: wild type
# [21] = 284.5 µg/ml, genetic background: ΔmarA
# [22] = 284.5 µg/ml, genetic background: Δrob
# [23] = 284.5 µg/ml, genetic background: ΔsoxS
smiles,measurement,setting,value
CC[C@H](C)[C@H](N)C1=N[C@H](C(=O)N[C@@H](CC(C)C)C(=O)N[C@H](CCC(=O)O)C(=O)N[C@H](C(=O)N[C@H]2CCCCNC(=O)[C@H](CC(N)=O)NC(=O)[C@@H](CC(=O)O)NC(=O)[C@H](Cc3cnc[nH]3)NC(=O)[C@@H](Cc3ccccc3)NC(=O)[C@H]([C@@H](C)CC)NC(=O)[C@@H](CCCN)NC2=O)[C@@H](C)CC)CS1 [Bacitracin],promoter activity interaction Z-score,[1]; [8],0.238 ± 0.011
same,promoter activity interaction Z-score,[1]; [9],0.0967 ± 0.69
same,promoter activity interaction Z-score,[1]; [10],0.103 ± 0.11
same,promoter activity interaction Z-score,[1]; [11],-0.486 ± 0.28
same,promoter activity interaction Z-score,[1]; [12],-0.189 ± 0.25
same,promoter activity interaction Z-score,[1]; [13],-0.152 ± 0.45
same,promoter activity interaction Z-score,[1]; [14],-0.3 ± 0.21
same,promoter activity interaction Z-score,[1]; [15],-0.354 ± 0.56
same,promoter activity interaction Z-score,[1]; [16],-0.563 ± 0.27
same,promoter activity interaction Z-score,[1]; [17],0.111 ± 0.27
same,promoter activity interaction Z-score,[1]; [18],-0.64 ± 0.089
same,promoter activity interaction Z-score,[1]; [19],-0.484 ± 0.29
same,promoter activity interaction Z-score,[1]; [20],-0.416 ± 0.21
same,promoter activity interaction Z-score,[1]; [21],-0.491 ± 0.073
same,promoter activity interaction Z-score,[1]; [22],-0.296 ± 0.36
same,promoter activity interaction Z-score,[1]; [23],0.474 ± 0.51
same,promoter activity interaction Z-score,[2]; [8],0.278 ± 0.2
same,promoter activity interaction Z-score,[2]; [9],0.153 ± 0.22
same,promoter activity interaction Z-score,[2]; [10],-0.0986 ± 0.2
same,promoter activity interaction Z-score,[2]; [11],-0.193 ± 0.086
same,promoter activity interaction Z-score,[2]; [12],-0.0216 ± 0.19
same,promoter activity interaction Z-score,[2]; [13],-0.262 ± 0.16
same,promoter activity interaction Z-score,[2]; [14],-0.251 ± 0.062
same,promoter activity interaction Z-score,[2]; [15],-0.169 ± 0.029
same,promoter activity interaction Z-score,[2]; [16],-0.588 ± 0.2
same,promoter activity interaction Z-score,[2]; [17],-0.5787 ± 0.0025
same,promoter activity interaction Z-score,[2]; [18],-0.542 ± 0.048
same,promoter activity interaction Z-score,[2]; [19],-0.36 ± 0.085
same,promoter activity interaction Z-score,[2]; [20],0.158 ± 0.24
same,promoter activity interaction Z-score,[2]; [21],0.0811 ± 0.011
same,promoter activity interaction Z-score,[2]; [22],-0.159 ± 0.29
same,promoter activity interaction Z-score,[2]; [23],0.576 ± 0.23
same,promoter activity interaction Z-score,[3]; [8],-0.0989 ± 0.035
same,promoter activity interaction Z-score,[3]; [9],-0.0164 ± 0.05
same,promoter activity interaction Z-score,[3]; [10],0.0475 ± 0.15
same,promoter activity interaction Z-score,[3]; [11],-0.478 ± 0.18
same,promoter activity interaction Z-score,[3]; [12],-0.268 ± 0.032
same,promoter activity interaction Z-score,[3]; [13],-0.0396 ± 0.049
same,promoter activity interaction Z-score,[3]; [14],-0.239 ± 0.028
same,promoter activity interaction Z-score,[3]; [15],-0.278 ± 0.083
same,promoter activity interaction Z-score,[3]; [16],-0.506 ± 0.083
same,promoter activity interaction Z-score,[3]; [17],-0.139 ± 0.089
same,promoter activity interaction Z-score,[3]; [18],-0.177 ± 0.087
same,promoter activity interaction Z-score,[3]; [19],-0.0874 ± 0.23
same,promoter activity interaction Z-score,[3]; [20],0.124 ± 0.091
same,promoter activity interaction Z-score,[3]; [21],-0.167 ± 0.014
same,promoter activity interaction Z-score,[3]; [22],-0.188 ± 0.095
same,promoter activity interaction Z-score,[3]; [23],0.2 ± 0.17
same,promoter activity interaction Z-score,[4]; [8],0.637 ± 0.23
same,promoter activity interaction Z-score,[4]; [9],0.358 ± 0.11
same,promoter activity interaction Z-score,[4]; [10],0.253 ± 0.87
same,promoter activity interaction Z-score,[4]; [11],-0.738 ± 0.32
same,promoter activity interaction Z-score,[4]; [12],0.389 ± 0.42
same,promoter activity interaction Z-score,[4]; [13],0.103 ± 0.39
same,promoter activity interaction Z-score,[4]; [14],-0.153 ± 0.32
same,promoter activity interaction Z-score,[4]; [15],-0.256 ± 0.011
same,promoter activity interaction Z-score,[4]; [16],-0.463 ± 0.37
same,promoter activity interaction Z-score,[4]; [17],0.405 ± 1.2
same,promoter activity interaction Z-score,[4]; [18],-0.823 ± 0.087
same,promoter activity interaction Z-score,[4]; [19],0.0137 ± 0.45
same,promoter activity interaction Z-score,[4]; [20],1.52
same,promoter activity interaction Z-score,[4]; [21],0.962 ± 0.71
same,promoter activity interaction Z-score,[4]; [22],1.05 ± 1.1
same,promoter activity interaction Z-score,[4]; [23],1.9 ± 0.51
same,promoter activity interaction Z-score,[5]; [8],0.859 ± 0.14
same,promoter activity interaction Z-score,[5]; [9],-0.334 ± 0.088
same,promoter activity interaction Z-score,[5]; [10],0.568 ± 0.89
same,promoter activity interaction Z-score,[5]; [11],0.00456 ± 0.7
same,promoter activity interaction Z-score,[5]; [12],0.186 ± 0.99
same,promoter activity interaction Z-score,[5]; [13],0.452 ± 0.16
same,promoter activity interaction Z-score,[5]; [14],0.266 ± 0.06
same,promoter activity interaction Z-score,[5]; [15],-0.45 ± 0.04
same,promoter activity interaction Z-score,[5]; [16],-0.429 ± 0.72
same,promoter activity interaction Z-score,[5]; [17],0.326 ± 0.28
same,promoter activity interaction Z-score,[5]; [18],-0.561 ± 0.13
same,promoter activity interaction Z-score,[5]; [19],-0.919 ± 0.74
same,promoter activity interaction Z-score,[5]; [20],-0.714 ± 0.18
same,promoter activity interaction Z-score,[5]; [21],-0.548 ± 0.32
same,promoter activity interaction Z-score,[5]; [22],-0.858 ± 1
same,promoter activity interaction Z-score,[5]; [23],-0.93 ± 0.068
same,promoter activity interaction Z-score,[6]; [8],0.0222 ± 0.019
same,promoter activity interaction Z-score,[6]; [9],-0.0752 ± 0.056
same,promoter activity interaction Z-score,[6]; [10],0.145 ± 0.063
same,promoter activity interaction Z-score,[6]; [11],-0.325 ± 0.089
same,promoter activity interaction Z-score,[6]; [12],-0.173 ± 0.011
same,promoter activity interaction Z-score,[6]; [13],-0.209 ± 0.049
same,promoter activity interaction Z-score,[6]; [14],-0.232 ± 0.096
same,promoter activity interaction Z-score,[6]; [15],-0.288 ± 0.14
same,promoter activity interaction Z-score,[6]; [16],-0.325 ± 0.11
same,promoter activity interaction Z-score,[6]; [17],-0.318 ± 0.0051
same,promoter activity interaction Z-score,[6]; [18],-0.254 ± 0.028
same,promoter activity interaction Z-score,[6]; [19],-0.236 ± 0.42
same,promoter activity interaction Z-score,[6]; [20],-0.265 ± 0.017
same,promoter activity interaction Z-score,[6]; [21],-0.188 ± 0.075
same,promoter activity interaction Z-score,[6]; [22],-0.556 ± 0.091
same,promoter activity interaction Z-score,[6]; [23],0.196
same,promoter activity interaction Z-score,[7]; [8],0.175 ± 0.14
same,promoter activity interaction Z-score,[7]; [9],0.3 ± 0.76
same,promoter activity interaction Z-score,[7]; [10],-0.634 ± 0.13
same,promoter activity interaction Z-score,[7]; [11],-0.127 ± 0.13
same,promoter activity interaction Z-score,[7]; [12],-0.904 ± 0.76
same,promoter activity interaction Z-score,[7]; [13],-0.251 ± 0.39
same,promoter activity interaction Z-score,[7]; [14],-0.77 ± 0.38
same,promoter activity interaction Z-score,[7]; [15],-0.771 ± 0.63
same,promoter activity interaction Z-score,[7]; [16],-1.08 ± 0.47
same,promoter activity interaction Z-score,[7]; [17],-0.183 ± 0.34
same,promoter activity interaction Z-score,[7]; [18],-0.421 ± 0.15
same,promoter activity interaction Z-score,[7]; [19],-0.321 ± 0.69
same,promoter activity interaction Z-score,[7]; [20],-0.273 ± 0.36
same,promoter activity interaction Z-score,[7]; [21],-0.299 ± 0.51
same,promoter activity interaction Z-score,[7]; [22],-1.24 ± 0.052
same,promoter activity interaction Z-score,[7]; [23],-0.245 ± 0.87
